# According to ChEMBL document CHEMBL4513216, “Probing the Open Global Health Chemical Diversity Library for Multistage-Active Starting Points for Next-Generation Antimalarials” (ACS Infect Dis, 2020):
# The whole screen tested about 65,000 compounds, of which about 2,100 (3.2%) showed an effect of 50% or more. The median lay at about -52%. For the sample, strong results were picked, then their nearest neighbours and some compounds at random.
# System: Plasmodium falciparum
# Test: Screen against P. falciparum Asexual Blood Stage (ABS), at 5uM
# Assay type: functional, Dd2
# Conditions: tested at 5 uM
row,Structure (SMILES),INHIBITION [%]
1,CN(C)C[C@H]1C[C@@H]2CN(Cc3ccoc3)C[C@@H]2O1,20.7
2,CN(CCCO)Cc1cc(Cl)ccc1OCC(O)CN1CCCCCC1 (stereo not drawn),90.7
3,Fc1cccnc1O[C@@H]1CC[C@H]2[C@H]1OCCN2Cc1nccs1,-91.9
4,CN(Cc1cccnc1)[C@@H]1CN(CC2CC2)[C@@H]2CCCO[C@H]12,-1.12
5,CN(Cc1ccccc1)c1ncccc1CNC1CCC1,71.1
6,CCc1cccc2c(CC(=O)N(C)CCN(C)C)c(C)[nH]c12,18.4
7,O=C(C1CC1)N1CCOC2(CCNCC2)C1,-22.2
8,CCOCC(O)CN1CCN(C(=O)Cc2cccc(Cl)c2)CC1 (stereo not drawn),-87.1
9,O=C(c1ccc2c(c1)COC2)N1CCC(Nc2ccccc2)CC1,-162
10,CC(C)c1nccc([C@@H]2C[C@@H]3CCN(Cc4ccoc4)C[C@H]3O2)n1,-35
11,Cc1ccc(CN2CCO[C@H]3[C@@H](OCc4cccnc4)CC[C@@H]32)o1,3.59
12,Cc1cc(CN2CCN(C(=O)Cc3ccccc3F)CC2)on1,-206
13,O=S(=O)(NC1CCC12CCN(CC1CC1)CC2)c1ccccc1 (stereo not drawn),71.2
14,CCOCCCn1c(NC(=O)c2cc(C)on2)nc2ccccc21,71.5
15,COCc1cn(C[C@H]2CC3CCN2C[C@@H]3C(=O)Nc2ccccc2)nn1 (stereo partly drawn),-106
16,Cc1cc(C)c(CNc2nc3ccccc3cc2CO)c(=O)[nH]1,21.9
17,CC(C)(C)NC(=O)CNc1ccc(C#N)c(C(F)(F)F)c1,-31.3
18,FC(F)(F)c1cc(C2CCNCC2)nc(-c2ccsc2)n1,89.2
19,O=C1NC[C@H]2CN(Cc3ccccn3)CCN12,-9.08
20,CC(C)N1CCCC(Cc2nccnc2Cl)CC1 (stereo not drawn),-7.14
21,CC(C)N(Cc1ccccn1)Cc1nc2c(cnn2C)c(=O)[nH]1,74.2
22,Clc1ccccc1C1(c2ccnc(CC3CC3)n2)CCNCC1,87.8
23,O=C(C1CCC1)N1CCC2(CCNCC2)C1,-39.1
24,CCC(CNC1CCN(C(=O)N(C)C)CC1)Oc1ccccc1C (stereo not drawn),73.2
25,CC(C)(C)c1cn2c(n1)C(CNCc1ccccn1)CCC2 (stereo not drawn),92.9
26,CC1COC2(CCN(C(=O)c3ncoc3C(C)C)CC2)O1 (stereo not drawn),-69.9

row,Structure (SMILES),INHIBITION [%]
1,COCCN1CCO[C@H]2CCN(C(=O)c3ccnnc3)CC[C@@H]21,-39.1
2,O=C(CCN1CCCC(CO)(CC2CC2)C1)NCc1cccc(Cl)c1 (stereo not drawn),80
3,CC(C)(C)n1cc(C2=CCN(CCc3ccccc3)CC2)cn1,68
4,O=S(=O)(NC[C@H]1C[C@@H]2CCN1C[C@@H]2CN1CCCC1)c1ccc(Cl)cc1,89.4
5,CCN1C(=O)C2(CCCCC2)NC12CCSCC2,-40
6,CC(=O)Nc1ccc(-c2ccccc2CCN)cc1,-115
7,O=C(Cc1cnc(-c2c(Cl)cccc2Cl)s1)N1CCC2(CC1)OCCO2,-87.1
8,COc1ccc(Cl)cc1CC(=O)N1CCN(CC(C)O)CC1 (stereo not drawn),-132
9,CC1(C)CC2(CCO1)NC(=O)c1cc(Br)ccc1-n1nnnc12 (stereo not drawn),-59.6
10,Cc1ccccc1CC(=O)N1C[C@@H](O)[C@H](N2CCN(C)CC2)C1,-87.9
11,O=S1(=O)N(c2ccccc2)C[C@H](O)[C@]12CCNC2,-88.5
12,NC(=O)c1cccc2nc([C@H]3CCN(Cc4ccccn4)C3)[nH]c12,95.1
13,Cc1noc(C)c1CN1C[C@@H](OCC(=O)N(C)C)[C@H]2OCCC[C@H]21,-76.4
14,CC(=O)N1CCCC(c2ccc(N3CCN(C)CC3)cn2)C1 (stereo not drawn),-0.837
15,CN1CCCC1CNC(=O)CCCOc1ccc(Cl)cc1 (stereo not drawn),78.2
16,Cc1noc(C)c1CN1CC[C@H]2O[C@@H](C(=O)N3CCCC3)CC[C@H]21,-58.1
17,CC(C)CN1CCCC1c1cc[nH]n1 (stereo not drawn),91
18,CN(C)C(=O)CN1C[C@H]2CC[C@@H](C1)N(Cc1c(Cl)cncc1Cl)C2,-33.6
19,CO[C@H]1CCN(Cc2cccs2)[C@@H]2CN(Cc3ccncc3)C[C@H]12,61.5
20,Cc1cc(CC(=O)N2CCN(CC(C)C)[C@@H]3CS(=O)(=O)C[C@@H]32)ccc1F,-48.2
21,COc1ccc(C)cc1CC(=O)N1CCN(CC(C)O)CC1 (stereo not drawn),-34.3
22,CN(Cc1n[nH]c2c1CCCC2)c1nc(C2CC2)nc2c1CCNCC2,89.5
23,CCCS(=O)(=O)N1CCOC2(CCCN(Cc3ccccn3)C2)C1 (stereo not drawn),-21.2
24,Oc1cc(C2CCCCN2Cc2cccs2)nc(-c2ccccn2)n1 (stereo not drawn),85.9
25,CCc1c(C)sc2ncnc(N3CC[C@@H](N4CCC(O)CC4)[C@H](O)C3)c12,75.5
26,COCCN1CCC2(COCc3cnc(N(C)C)nc32)C1 (stereo not drawn),-35.3

row,Structure (SMILES),INHIBITION [%]
1,CC1(c2ccccc2)CCCN(Cc2cncn2C2CCCC2)C1 (stereo not drawn),91
2,O=C(CCc1nccs1)N1CCC(C(=O)O)(c2ccccc2)CC1,-56.3
3,Cc1cccc(CN2CC[C@H]3[C@@H]2CC(=O)N3CC2CC2)n1,-122
4,Cc1nc(CC(=O)N2CCCC[C@H](N(C)C)C2)cs1,-56.95
5,Cc1ccc(CN2C[C@@H]3CCCO[C@@H]3[C@H](N(C)Cc3ccco3)C2)s1,74.2
6,O=C(Cc1ccsc1)N1CCN(CCOc2ccccc2)CC1,19.5
7,CN(C)c1cc(C2CCCNC2)ccn1 (stereo not drawn),-11.8
8,CCc1noc(CC)c1CC(=O)N1CCCC(N2CCCCC2)C1 (stereo not drawn),-22.8
9,CNC(=O)[C@@H]1C[C@H]2CN(c3ncccn3)C[C@H]2N1C(C)C,-98
10,Cc1ncsc1CN1C[C@H](OCc2ccncc2)[C@H]2OCCC[C@H]21,-47.7
11,Cc1noc(C)c1CN1CCCC2(C1)CN(c1nccs1)CCO2 (stereo not drawn),18.6
12,Fc1cccc(O[C@@H]2C[C@H]3CN(Cc4ccncc4)CCN3C2)c1,-111
13,CS(=O)(=O)c1ccc(CC(=O)N2CCN3CCNC(=O)C3C2)cc1 (stereo not drawn),-50.4
14,Cc1cc(C)c2[nH]c(C)c(CC(=O)N(C)CCN(C)C)c2c1,61.9
15,Cn1cc(CN2CCN(CC3(c4ccccc4)CC3)CC2)cn1,78.9
16,CS(=O)(=O)N1C[C@@H]2CC[C@H]1CN(Cc1ccncc1)C2,-82.5
17,O=C1CSC(c2ccncc2)c2c(n(C3CCOCC3)[nH]c2=O)N1 (stereo not drawn),-84.2
18,Cc1nc(CN2CCOC3(CCCC3)C2)no1,-138
19,Cc1ccc(CN2CCC3(CC2)CC3CN(C)Cc2cccnc2)o1 (stereo not drawn),70.8
20,CC(C)CN1C(=O)C2(CCCC2)NC1c1cn(C)c(=O)n(C)c1=O (stereo not drawn),-15.3
21,CCc1cnc(N)nc1NC(C)c1ccc(C)c(C)c1 (stereo not drawn),73.8
22,CCCS(=O)(=O)CC(=O)N1CCCC1c1noc(C2CC2)n1 (stereo not drawn),-40.7
23,Cc1nc2c(C)cccc2cc1C(=O)N1CCC2(CCCNC2)C1 (stereo not drawn),-31.7
24,Fc1ccc2c(c1)C1(CCNCC1)CC2OCC1CC1 (stereo not drawn),70.1
25,Cn1cccc1C(=O)N1C[C@H]2CN(Cc3cccnc3)C[C@H]2C1,31.3
26,Cc1cc(CN2C[C@@H]3CN(C(=O)c4ccco4)CCO[C@@H]3C2)no1,-45

row,Structure (SMILES),INHIBITION [%]
1,Cc1cc(CN2CCN3C[C@H](c4ccccc4)[C@@H](CO)[C@H]3C2)on1,-81.4
2,CC(C)c1nc(C2CCCNC2)no1 (stereo not drawn),-62.1
3,CN1CC[C@@H]2OC[C@H](C(=O)N(C)Cc3ccccn3)C[C@@H]2C1,-138
4,CN(Cc1cc(F)cc2cccnc12)CC1CCN(CCO)CC1,84.7
5,Cc1cccc(C)c1Nc1noc2c1CN(C(=O)c1ccn(C)n1)CC2,86.6
6,Cc1ccc(-n2nnc(CC(=O)N3CCN(C4CC4)CC3)c2C)cc1,-35.9
7,c1c[nH]c2nc(C3CCNCC3)nc-2c1,-162
8,Cn1cc(C2=CCN(CCC(=O)NCc3ccc(Cl)cc3)CC2)cn1,5
9,O=C1CSC(c2ccc(O)cc2)c2c(n(C3CCOCC3)[nH]c2=O)N1 (stereo not drawn),-92.3
10,CCC1CN(CC(=O)NCCN2CCCCCC2)c2ccccc2S1 (stereo not drawn),73.8
11,CS(=O)(=O)N1CCOCC2(CN(Cc3ccccn3)CCO2)C1 (stereo not drawn),-46.3
12,N#Cc1cccc(CN2CCn3cc(Cn4cccn4)nc3C2)c1,78.6
13,Cc1ncc2c(c1CNC(=O)C1(C)CCCO1)CCNC2 (stereo not drawn),-148
14,OC[C@@H]1CN2CCN(c3ccccn3)C[C@@H]2[C@H]1c1ccccc1,-7.96
15,Cc1cc2n(n1)CC(CNC1CCN(Cc3ccccc3C)CC1)CN2 (stereo not drawn),71
16,O=C1Nc2ccccc2C12CCN(Cc1ccccn1)CC2,-45.4
17,CCCN1CCN(C(=O)c2ccc(Cl)cn2)[C@H]2CS(=O)(=O)C[C@H]21,-54.2
18,CC(C)CCC(=O)N1C[C@H]2CCN[C@H]2C1,-114
19,Fc1cccc(C(NCc2ncc[nH]2)c2ccccn2)c1 (stereo not drawn),91.8
20,CN1CCC(c2cncc(N(C)C)n2)CC1,-19
21,COCC(=O)NC[C@H]1C[C@@H]2CCN1C[C@@H]2CN1CCc2ccccc21,27.2
22,COc1cccc([C@@H]2CCN(Cc3c[nH]c(C)n3)C[C@H]2O)c1,-35.2
23,CN1CCN(C[C@H]2OC[C@@H]3CCN(Cc4ccsc4)C[C@@H]32)CC1,77.7
24,Cc1cn2c(n1)C(CNCc1ccc(C)s1)CCC2 (stereo not drawn),91.1
25,c1cncc(NCCNC2CCCNC2)c1 (stereo not drawn),-1.26
